In ChEMBL document CHEMBL3988442, “University of Dundee, Small-Polar-MMV Screening Library” (2021):
In all, about 48,000 compounds went through this assay and about 13,000 (27%) showed an effect of 50% or more. The list shows a part of the results.

Tested on: Wolbachia pipientis
Assay: Anti-Wolbachia Cell-Based Screen
Type: functional
Design: scale not given: in the data most compounds retested in dose-response had high values
Conditions: 5 µM

Compound | Percent Effect [%]
CC(=O)c1cccc(OCCCC(=O)N(C)Cc2cccc(O)c2)c1 | -0.5874
CCCc1nccn1-c1cccc(CN2CCCC2)c1 | -15.07
Cc1ccc(-c2cn[nH]c2C2CCCN(c3cc(N)ncn3)C2)cc1 (configuration not stated) | -31.64
CC(C)c1noc(CS(=O)(=O)CC(=O)NCc2cccs2)n1 | -1.009
O=C(NC1CC1)c1cc(NC(=O)N2CCCC2)ccc1Cl | -51.77
COc1ncccc1C(=O)NCC1Cc2ccccc2O1 (configuration not stated) | 13.43
CC(C)Oc1ccccc1CNC(=O)c1[nH]ncc1Br | 24.22
CCC1CN(CC(=O)NCC(C)C)CCO1 (configuration not stated) | 14.46
c1cnc(N2CCO[C@H]3[C@H](OCCN4CCOCC4)CC[C@@H]32)nc1 | 4.128
CCCC(Nc1nc(COCC)nc2c1CCNCC2)c1nccn1C (configuration not stated) | 3.628
COC(=O)c1ccc2c(-c3ccnc(NCCO)n3)c[nH]c2c1 | 85.03
Cc1c[nH]nc1C1CCN(c2cnccn2)C1 (configuration not stated) | 87.37
Fc1cc(CNCCn2cccn2)ccc1-n1cncn1 | -7.055
CC(C)(O)CCc1cccc(C(=O)N[C@H](C(N)=O)c2ccccc2)c1 | -7.223
CC(O)c1cn(CC2CCN(C(=O)CN(C)C(C)C)CC2)nn1 (configuration not stated) | -14.32
Cc1cccnc1[C@H](C)NC(=O)Cc1cc2c(cc1Cl)OCCO2 | 3.322
Cc1nc(C2CCCN2CC(=O)NCCOc2ccccc2)no1 (configuration not stated) | 3.183
CC1CCN(CCCNC(=O)C2CCCCC2)CC1 | 13.42
COc1cc(C2C3=C(COC3=O)Nc3[nH]nc(C)c32)cc2c1OCO2 (configuration not stated) | -6.627
CN(CCNC(=O)N1CCCC1)C(=O)OC(C)(C)C | -14.2
CCn1ncnc1C(C)Nc1cc(C2CC2)ncn1 (configuration not stated) | 83.57
CCNC(=O)N1CCCC(c2noc(CC)n2)C1 (configuration not stated) | -3.898

Compound | Percent Effect [%]
Cc1cc(CCC(=O)N2CCC(O)CC2)ccc1Br | -5.317
COCCNc1nc2c(c(NCCc3cccs3)n1)CCNCC2 | 23.06
CN(CC(N)=O)CC(=O)N(C1=CCCCC1)C1CC1 | -2.779
CC(C#N)CNS(=O)(=O)c1ccc(F)c(Br)c1 (configuration not stated) | -7.227
O=C(O)C(F)(F)F.c1coc(CN2CCO[C@H]3[C@H](OCC4CCCC4)CC[C@@H]32)c1 | 101
Cc1nc(N2CCCN(C(=O)c3ccsc3)CC2)c2cnn(C)c2n1 | 93.06
CC1CCN(C(=O)C(C)N2CCc3[nH]nc(C(F)(F)F)c3C2)CC1 (configuration not stated) | -0.1757
NC(=O)C1CN(C(=O)Nc2ccccc2OCC(F)(F)F)CCO1 (configuration not stated) | 120.3
CCN(CCn1cccn1)C(=O)CN1C(=O)OC[C@@H]1C(C)C | -18.11
COc1cccc(CNC[C@@]2(COc3cccnc3)C[C@@H](O)[C@@H](O)C2)c1.Cl.Cl | -11.87
CCS(=O)(=O)N1CCOC2(CCCN(c3cnccn3)C2)C1.O=C(O)C(F)(F)F (configuration not stated) | -12.03
Cc1cc(C)n(CC2CN(CCOc3cccc(C#N)c3)CCO2)n1 (configuration not stated) | -7.515
CN(C)C(=O)Cn1ccc2cc(NC(=O)N3CCSCC3)ccc21 | -2.006
CCc1nc(CN2CCCN(c3nccs3)CC2)no1 | 1.816
Cc1ccc(NC(=O)NCC2(N3CCOCC3)CCSC2)c(C)c1 (configuration not stated) | -11.49
CC(c1ccc(-c2cnc(N)nc2)cc1)N1CCOCC1 (configuration not stated) | 42.28
CC(=O)c1ccc(NC(=O)NC(C(=O)N(C)C)C(C)C)cc1 (configuration not stated) | -8.422
COCCOc1ncccc1C(=O)N(C)c1nccs1 | -66.02
Cc1ccc(CN2CC[C@H]3OCC[C@@]3(COCC(=O)N(C)C)C2)s1.O=C(O)C(F)(F)F | -46.75
Cl.O=C(CN1CCC[C@@H]1C(=O)O)NCCOc1cccc(C(F)(F)F)c1 | -3.641
O=c1c2cccnc2cnn1CC(O)c1cccc(C(F)(F)F)c1 (configuration not stated) | 6.556
O=C(c1cscn1)N1CCC(Cn2cc(-c3ccsc3)nn2)CC1 | 2.039

Compound | Percent Effect [%]
COCC(O)CN1CCC(=O)N(CC=C(C)C)Cc2ccccc21 (configuration not stated) | 122.6
Cc1cnn(CC2CCCN2c2ncnc3ccccc23)c1 (configuration not stated) | -22.63
Cc1noc(C)c1CN1CCC(N(C)Cc2nnc(C3CC3)n2C)C1 (configuration not stated) | 103.9
CCC1CN(C(=O)c2cc(CN(C)CCc3ccccc3)on2)CCO1 (configuration not stated) | -31.04
c1cnn(CC2CCCN2Cc2nc(C3CC3)no2)c1 (configuration not stated) | 112.2
CCc1nnc2n1CCN(Cc1csc(Cc3ccccc3)n1)C2 | 110.3
O=C(Nc1cccnc1)[C@H]1C[C@H]2OCC[C@H]2N(C(=O)c2ccsc2)C1.O=C(O)C(F)(F)F | -10.81
COc1cccc(OC2CN(C(=O)C3CCCN(C(=O)N(C)C)C3)C2)c1 (configuration not stated) | -3.604
Cc1c(NC(C)C(C)C)cccc1C(=O)NCc1nnc(C)n1C (configuration not stated) | 0.4576
Cc1n[nH]c(C2CN(CCCOc3ccc(F)cc3)CCO2)n1 (configuration not stated) | -9.596
O=C(Cn1cccn1)NCC(c1cccs1)N1CCCC1 (configuration not stated) | -1.128
Cc1ccc(SCCCNC(=O)c2cn([C@H]3CC[C@@H](N)CC3)nn2)cc1 | -20.01
CCC[C@H]1CN(Cc2cc(C)no2)C[C@@H]1NC(=O)C1(COC)CCC1 | -6.466
Cc1ccc(C(=O)N2CCCC(Nc3ccc(F)cc3)C2)cc1 (configuration not stated) | -37.46
CC(C)Cn1ccc2c(NC(=O)c3n[nH]c4c3CCC4)cccc21 | 106.4
CN1CCC(c2[nH]ncc2S(C)(=O)=O)CC1 | 125.9
COc1cc(CO)c(OC)c2c1OCO2 | 0.3319
Cn1ccnc1CN1CCN(Cc2ccccc2)[C@@H]2CS(=O)(=O)C[C@@H]21 | 89.31
Cc1nc(NC(=O)C(C)N2CCN(c3ccccc3F)CC2)sc1C (configuration not stated) | 2.631
CCS(=O)(=O)N1CCc2nc(N3CCCC3)nc(N(C)C)c2CC1 | 3.292
O=C([C@H]1CCCO1)N1CCc2ncnc(NC3CC3)c2CC1 | 1.456
Cc1noc(C)c1CN1C[C@@H]2CCCO[C@@H]2[C@H](Nc2ccccn2)C1.O=C(O)C(F)(F)F.O=C(O)C(F)(F)F | 91.6

Compound | Percent Effect [%]
COc1ccc(NC(C)C(=O)N2CCN(Cc3ccccc3)CC2)cn1 (configuration not stated) | 10.35
COC(=O)CSCc1noc(-c2ccc(C)cc2)n1 | -9.658
O=C(O)c1ccc2c(c1)C1(CCCCC1)CN2C(=O)c1cccc(F)c1 | -4.529
CC(C)c1ccc(C2(C(=O)NCCS(N)(=O)=O)CCC2)cc1 | -17.74
CCn1ccnc1CN(C)Cc1nc(Cc2ccccc2F)no1 | -2.902
CCOCc1cccc(S(=O)(=O)N2CCSCC2)c1 | 5.017
CCc1cnc(N2Cc3cnc(C(C)(C)C)nc3C2)nc1 | -2.734
O=C(O)C(F)(F)F.O=C(O)C(F)(F)F.c1ccc(CNCC2Cn3nnc(-c4ccncc4)c3CO2)nc1 (configuration not stated) | 9.944
CCN(CC)c1ccc(CNC(=O)c2ccc(=O)[nH]n2)cn1 | -14.62
Cc1ccc(C(CNCc2cccn2C)N2CCOCC2)s1 (configuration not stated) | 12.06
Cc1ccc(-c2csc(-c3cccc(C(=O)O)c3)n2)cc1 | -9.33
Cc1ccc(-c2nc(CN(Cc3ccco3)C3CCS(=O)(=O)C3)cs2)o1 (configuration not stated) | 9.055
CC(C)N(C)Cc1ncn2c1CN(C(=O)C1CCCO1)CCC2 (configuration not stated) | 102
O=C(c1cnccn1)N1CCC2(CCN(Cc3ccsc3)C2)CC1 | 113.3
CC(C)[C@@H](CO)Nc1cc(-c2cn[nH]c2)ncn1 | 127.6
COCCn1ccnc1C1CCCN(c2cnccn2)C1 (configuration not stated) | -8.201
N#Cc1nccnc1NC1CCN(c2c(F)cccc2F)C1 (configuration not stated) | 7.205
Cn1ccnc1CN1C[C@@H](CN2CCC(CO)CC2)[C@@H](CO)C1 | -24.97
CN(C)CCNC(=O)C1Cc2nc(-c3ccccc3)sc2N1CC1CC1.O=C(O)C(F)(F)F (configuration not stated) | 101.2
CCCC(=O)N(CCCN1CCOCC1)c1nc2c(Cl)cccc2s1.Cl | 31
O=C(Cc1ccsc1)N1CCC(c2n[nH]c3nccnc23)CC1 | 72.86
CN1CC(=O)N(c2cnn(C)c2)CC12CCN(Cc1ccccc1)C2.O=C(O)C(F)(F)F.O=C(O)C(F)(F)F (configuration not stated) | -7.753

Compound | Percent Effect [%]
Nc1nc2c(c(N3CCCC(c4nnc5ccccn45)C3)n1)CCNC2 (configuration not stated) | -10.49
O=C(c1nccc2ccccc12)N1CCCCC1Cn1cccn1 (configuration not stated) | 116.9
O=C(NC1CCC1)[C@@H]1C[C@@H]2CCN(CCc3ccccc3)C[C@H]2O1.O=C(O)C(F)(F)F | 2.186
O=C(O)C(F)(F)F.O=C(c1ccco1)N1CCC2(CCCN(c3ncccn3)C2)C1 (configuration not stated) | 85.77
CCc1nccn1-c1cncc(C2CCCN2Cc2ccccc2)n1 (configuration not stated) | 119.3
O=C1CC(N(C(=O)Cc2csc(-c3ccccc3)n2)C2CC2)C(=O)N1 (configuration not stated) | 1.029
CC(=O)c1cnc(NCCCN2CCOCC2)nc1C | 89.28
CCN(CC)C(=O)c1ccc(Cl)c(NC(=O)c2csnn2)c1 | 102.3
CCOC[C@H]1CC[C@H]2[C@H](CCN2C(=O)c2cnccn2)O1 | 103.2
O=C(O)C(F)(F)F.O=C(c1ccc2[nH]ccc2c1)N1CC[C@@H]2CN(CC3CC3)CCO[C@@H]2C1 | -56.17
O=C(C1CC=CC1)N1CCC2(CC1)CN(Cc1ccccn1)CCO2 | -14.52
O=C(NCc1c(F)cccc1F)C1CN(C(=O)c2cnccn2)C1 | -2.814
CCn1ccnc1CN1CCN(CCC(=O)NC(C)(C)C)CC1C (configuration not stated) | -7.568
CC(c1ccon1)N(C)C(=O)C1CCN(C2CCCCC2)CC1 (configuration not stated) | -1.584
CN(C)[C@@H]1CCN(c2ncccn2)[C@H]1Cc1ccncc1.O=C(O)C(F)(F)F.O=C(O)C(F)(F)F | -8.933
CCc1noc(C)c1C(=O)NCc1cc[nH]n1 | -9.348
CN(C)C(=O)CN1CCc2ncnc(NC3CCC3)c2CC1.O=C(O)C(F)(F)F | 114.3
c1cc(CNCC2CNc3ccnn3C2)cc(N2CCOCC2)n1 (configuration not stated) | 104.3
CCOCC(=O)N1CCC(CSCc2ccco2)CC1 | 4.494
